# Source: the supplement of paper PMC9694430
# Several values for one entry are separate records, joined by “and”; a condition that tells them apart may be missing. Equal values may be shown once. Where a name gives a salt, the structure may show the parent alone.
# How the values were obtained:
# Test in all cases: thermal shift delta Tm vs DMSO control; higher = stronger stabilization (binding)
# Conditions in all cases: 12.5 µM; protein concentration 2 µM
# [1] = system: LOC_OS01G01410-cb001
# Outline: (§1)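 Rice kinase domain constructs were expressed in E. coli, purified, and tested by differential scanning fluorimetry with compound added in DMSO. Each well of a 96-well plate held 19.5 μl of 2 μM kinase in 100 mM potassium phosphate pH 7.5, 150 mM NaCl, 10% glycerol and 5 × SYPRO Orange, and fluorescence was read from 25°C to 95°C at 0.05°C/s. The melting temperature shift is the mean of triplicates, taken against protein with DMSO alone after Boltzmann fitting.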
# [2] = system: LOC_OS01G02750-cb003
# Outline: as §1
# [3] = system: LOC_OS01G10900-cb004
# Outline: as §1
# [4] = system: LOC_OS01G13800-cb001
# Outline: as §1
# [5] = system: LOC_OS01G14860-cb001
# Outline: as §1
# [6] = system: LOC_OS01G21960-cb002
# Outline: as §1
# [7] = system: LOC_OS01G39600-cb002
# Outline: as §1
# [8] = system: LOC_OS01G48390-cb002
# Outline: as §1
# [9] = system: LOC_OS01G51400-cb002
# Outline: as §1
# [10] = system: T1, LOC_OS01G52050-cb004
# T1 sequence (whole entry): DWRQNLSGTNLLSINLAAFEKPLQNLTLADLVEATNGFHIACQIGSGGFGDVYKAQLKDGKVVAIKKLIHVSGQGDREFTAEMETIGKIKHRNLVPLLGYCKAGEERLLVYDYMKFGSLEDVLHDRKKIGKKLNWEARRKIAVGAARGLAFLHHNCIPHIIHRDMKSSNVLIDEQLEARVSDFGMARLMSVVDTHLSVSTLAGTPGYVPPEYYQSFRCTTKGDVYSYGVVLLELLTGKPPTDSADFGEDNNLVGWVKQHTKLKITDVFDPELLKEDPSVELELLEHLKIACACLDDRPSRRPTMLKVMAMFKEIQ
# Outline: as §1
Structure (SMILES),thermal shift delta Tm [1],thermal shift delta Tm [2],thermal shift delta Tm [3],thermal shift delta Tm [4],thermal shift delta Tm [5],thermal shift delta Tm [6],thermal shift delta Tm [7],thermal shift delta Tm [8],thermal shift delta Tm [9],thermal shift delta Tm [10]
O=C(O)c1ccc2c3c1cccc3c(=O)n1c3ccccc3nc21,3.12 °C,0.97 °C,0.69 °C,0.32 °C,1.4 °C,0.71 °C,0.62 °C,0.91 °C,0 °C,1.18 °C
O=C(NOCC1CC1)c1ccc(F)c(F)c1Nc1ccc(I)cc1Cl,1.01 °C,11.3 °C,1.62 °C,0.71 °C,1.37 °C,1.16 °C,1.41 °C,1.28 °C,0.54 °C,2.25 °C
C[C@H]1[C@H](C)CC[C@]2(C(=O)O)CC[C@]3(C)C(=CC[C@@H]4[C@@]5(C)C[C@@H](O)[C@H](O)[C@@](C)(CO)[C@@H]5CC[C@]43C)[C@H]12 [Asiatic Acid],0.45 °C,-0.18 °C,0.15 °C,1.17 °C,0.23 °C,0.75 °C,0.1 °C,0.45 °C,0.17 °C,0.2 °C
O=C(Nc1cnn2ccc(N3CCC[C@@H]3c3cc(F)ccc3F)nc12)N1CC[C@H](O)C1 [Larotrectinib (LOXO-101) sulfate],-0.1 °C,0.5 °C,0.8 °C,0.17 °C,0.39 °C,0.24 °C,-0.28 °C,1.09 °C,-0.18 °C,0.04 °C
O=C(O)c1ccc(-c2c[nH]c3ncc(-c4ccccc4)cc23)cc1C1CCCC1,5.06 °C,4.25 °C,0.46 °C,-0.9 °C,5.49 °C,1.3 °C,14.5 °C,-1.42 °C,-0.58 °C,10.5 °C
COc1cc(N2CCC(N3CCN(C)CC3)CC2)ccc1Nc1ncnc(Nc2ccccc2S(=O)(=O)C(C)C)n1,0.27 °C,1.86 °C,0.08 °C,-0.11 °C,0.33 °C,0.28 °C,0.25 °C,0.94 °C,0.37 °C,0.61 °C
Cc1cc(Nc2cc(CN3CCOCC3)c3nc(C)c(Cc4ccc(Cl)cc4F)n3n2)n[nH]1,2.97 °C,3.19 °C,1.89 °C,-0.62 °C,7.26 °C,2.02 °C,2.41 °C,5.72 °C,-0.5 °C,1.05 °C
CNC(=O)c1ccc(-c2cnc3ncc(Cc4ccc5ncccc5c4)n3n2)cc1F,0.07 °C,0.51 °C,0.48 °C,-0.08 °C,0.29 °C,0.73 °C,-0.03 °C,0.24 °C,-0.03 °C,0.32 °C
CCN1/C(=C/C(C)=O)Sc2ccc(OC)cc21,0.21 °C,0.62 °C,0.24 °C,0.6 °C,1.92 °C,1.17 °C,-0.62 °C,0.54 °C,0.02 °C,-0.01 °C
CCN(CC)CCCC(C)Nc1ccnc2cc(Cl)ccc12 (stereo not given) [Chloroquine Phosphate],0.08 °C,1.04 °C,0.14 °C,0.44 °C,0.13 °C,0.63 °C,-0.06 °C,-0.02 °C,0 °C,-0.11 °C
C=CC(=O)Nc1cccc(Nc2nc(Nc3ccc(Oc4ccnc(C(=O)NC)c4)cc3)ncc2F)c1,4.52 °C,1.34 °C,1.05 °C,0.7 °C,4.66 °C,2.14 °C,1.74 °C,0.98 °C,0.31 °C,3.1 °C
O=c1c(-c2ccc(O)cc2)coc2cc(O)cc(O)c12 [Genistein],0.67 °C,0.54 °C,0.86 °C,-0.01 °C,1.11 °C,0.55 °C,0.12 °C,0.77 °C,0.12 °C,1.14 °C
C[C@@H]1CCN(C(=O)CC#N)C[C@@H]1N(C)c1ncnc2[nH]ccc12,0.9 °C and -0.07 °C,0.59 °C and 1.29 °C,1.82 °C and 1.15 °C,-0.91 °C and -0.21 °C,0.33 °C and 0.19 °C,0.43 °C and 0.81 °C,1.17 °C and 1.71 °C,1.08 °C and 0.82 °C,0.59 °C and 0.38 °C,0.05 °C and 0.04 °C
Cc1c(NC(=O)OC[C@@H]2COCCN2)cn2ncnc(Nc3ccc4c(cnn4Cc4cccc(F)c4)c3)c12,0.88 °C,-0.18 °C,0.06 °C,0.7 °C,0.19 °C,0.52 °C,0.91 °C,0.07 °C,0.14 °C,0.23 °C
CC(C)(C)c1cc(NC(=O)Nc2ccc(-c3cn4c(n3)sc3cc(OCCN5CCOCC5)ccc34)cc2)no1 [Quizartinib (AC220)],-0.06 °C,0.83 °C,0.82 °C,0.79 °C,0.25 °C,1.03 °C,0.27 °C,0.74 °C,-0.16 °C,0.84 °C
CNC(=O)c1cc(COc2nnc(Nc3ccc(Cl)cc3)c3ccoc23)ccn1 [Telatinib],0.67 °C,0.92 °C,0.29 °C,0.36 °C,0.15 °C,0.85 °C,-0.38 °C,0.26 °C,0.08 °C,0.21 °C
COc1cc2ncnc(Nc3cccc(Cl)c3F)c2cc1OC(=O)N1CCN(C)C[C@H]1C,0.74 °C,0.31 °C,0.52 °C,-0.2 °C,0.07 °C,0.37 °C,-0.74 °C,0.45 °C,0.35 °C,-0.17 °C
O=c1cc(N2CCOCC2)oc2c(-c3ccc4c(c3)OCCO4)csc12,0.37 °C,2.36 °C,3.38 °C,-0.36 °C,2.26 °C,0.76 °C,0.21 °C,1.47 °C,0.47 °C,4.58 °C
